PubChem BioAssay (Tox21)
Several values for one entry are separate records, joined by “and”; a condition that tells them apart may be missing. Identical values can stand only once. Inconclusive results are not listed. Some compounds were tested as several samples or in several runs, with calls that do not always agree. Activity calls are given as the source filed them. Unless noted, calls follow the shape of the dose curve; as a rule, active = well fitted curve in the direction sought with a large enough effect in the repeat runs; inconclusive = weak or mixed curves; inactive = no such curve, though single readings can be large; an effect the other way counts as inactive or inconclusive.

Tests used:
[1] = biological target: Retinoic acid receptor RXR-alpha (Homo sapiens) (UniProt P19793); assay: qHTS assay to identify small molecule agonists of the RXR signaling pathway (AID 1159527; calls by dose curve; also: nearly all actives have a fitted effect of over 35% in size; also: potency is read from the fitted curve at half-maximal effect)
Outline: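 Beta-lactamase reporter assay, agonist format. Engineered HEK 293T line, charcoal-stripped FBS at 2%, overnight (16 hr) exposure, fluorescence at 460 and 530 nm after 405 nm excitation.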

[2] = qHTS assay to identify small molecule agonists of the RXR signaling pathway - cell viability counter screen (AID 1159529);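 also: HEK 293T cells carrying an RXR-alpha UAS beta-lactamase reporter; series mostly up to about 77 µM; nearly all actives have a fitted effect of over 50% in size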
Outline: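 Same-well viability check after the LiveBLAzer FRET read: CellTiter-Glo added, luminescence measured after 30 min at room temperature. Reporter HEK 293T cells had been treated with compounds for 16 hr following a 5 hr preincubation.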

[3] = qHTS assay to identify small molecule antagonists of the retinoid acid receptor (RAR) signaling pathway - cell viability counter screen (AID 1159551); also: nearly all actives have a fitted effect of over 35% in size
Outline: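 Retinol-stimulated (1 uM final) C3RL4 cells, compound 6 h, 37 C; readout CellTiter-Glo luminescence (ATP) after 30 min RT incubation.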

[4] = qHTS assay to identify small molecule antagonists of the retinoic acid receptor (RAR) signaling pathway (AID 1159552; also: nearly all actives have a fitted effect of over 50% in size)
Outline: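 Readout: luciferase luminescence, 30 min post-reagent at RT. Setup: C3RL4 RARE reporter cells, compounds plus retinol 1 uM final, 6 hr incubation at 37 C and 5% CO2.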

[5] = qHTS assay to identify small molecule agonists of the retinoic acid receptor (RAR) signaling pathway (AID 1159553); also: potency is read from the fitted curve at half-maximal effect
Outline: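 Reporter readout comes from luciferase under RARE control in C3RL4 cells; compound exposure lasts 6 hr at 37 C in 5% CO2, and luminescence is recorded following a 30 min room-temperature incubation with reagent.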

[6] = qHTS assay to identify small molecule antagonists of the estrogen related receptor (ERR) signaling pathway - cell viability counter screen (AID 1224818);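 also: series mostly up to about 46 µM; viability measured after 17.5 h of compound exposure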
Outline: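 After a 6 h pre-incubation, ERR cells were dosed by pin tool with compounds, positive/negative controls or DMSO alone. Following 17.5 h at 37 C and 30 min with CellTiter-Fluor, fluorescence was recorded.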

[7] = qHTS assay to identify small molecule antagonists of the estrogen related receptor signaling pathway with the pleiotropic PPARgamma coactivator (PGC) cell viability counter screen (AID 1224822;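 also: series mostly up to about 46 µM; viability read after 17.5 h compound exposure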)
Outline: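 PGC/ERR cells were plated at 2,000 per well and allowed 6 h to settle before compound addition. Following 17.5 h at 37 C, CellTiter-Fluor reagent was added and fluorescence was read 30 min later.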

[8] = qHTS assay to identify small molecule antagonists of the estrogen related receptor (ERR) signaling pathway (AID 1224819;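 also: luminescence from an ERR-driven luciferase reporter measured with One-Glo reagent; series mostly up to about 46 µM; nearly all actives have a fitted effect of over 50% in size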)
Outline: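 Luminescence readout (One-Glo, 30 min, RT) of ERR cell line after 18 h compound exposure at 37 C; cells seeded 2,000/well, pre-incubated 6 h, compounds pinned from DMSO stocks.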

[9] = qHTS assay to identify small molecule agonists of the estrogen related receptor (ERR) signaling pathway (AID 1224820)
Outline: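 Quantitative HTS of the LOPAC library used NTP ERR reporter cells treated 18 h at 37 C. Signal is luminescence after One-Glo addition and a 30 min room-temperature incubation.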

[10] = system: estrogen-related receptor alpha (ERRalpha) with PGC-1alpha coactivator, human; assay: qHTS assay to identify small molecule antagonists of the estrogen related receptor signaling pathway with the pleiotropic PPARgamma coactivator (PGC) (AID 1224821; calls by dose curve;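 also: series mostly up to about 46 µM; lower luminescence signal means antagonism of PGC/ERR signalling; nearly all actives have a fitted effect of over 50% in size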)
Outline: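 Quantitative HTS for antagonism: PGC/ERR cells received compounds after 6 h attachment and were incubated 18 h at 37 C, with luminescence (One-Glo) as the endpoint.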

Measured: Potency

Retinoic acid receptor RXR-alpha (Homo sapiens), sequence (P19793 whole entry, looked up): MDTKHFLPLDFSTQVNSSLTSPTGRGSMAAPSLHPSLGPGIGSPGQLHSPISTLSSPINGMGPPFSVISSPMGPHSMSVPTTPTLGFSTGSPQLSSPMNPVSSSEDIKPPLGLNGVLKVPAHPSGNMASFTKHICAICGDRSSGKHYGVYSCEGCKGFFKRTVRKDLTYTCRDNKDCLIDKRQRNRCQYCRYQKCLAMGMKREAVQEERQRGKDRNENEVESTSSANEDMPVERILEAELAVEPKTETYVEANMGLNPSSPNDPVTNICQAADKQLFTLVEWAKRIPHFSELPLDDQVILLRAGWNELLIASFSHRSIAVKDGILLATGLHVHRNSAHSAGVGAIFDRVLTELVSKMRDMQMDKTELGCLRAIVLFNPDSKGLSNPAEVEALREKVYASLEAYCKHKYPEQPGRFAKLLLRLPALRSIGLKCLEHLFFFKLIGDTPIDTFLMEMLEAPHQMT

CC(C)(C)c1cc(Cc2cc(C(C)(C)C)c(O)c(C(C)(C)C)c2)cc(C(C)(C)C)c1O
inactive: [1] | [2] | [3] | [4] | [5]

CCCCC(C=O)CC (stereo not given)
inactive: [1] | [2] | [3] | [4] | [5]

COc1ccc(CCC(C)=O)cc1
inactive: [1] | [2] | [3] | [4] | [5]

CNC(=S)N(C)C
inactive: [1] | [2] | [3] | [4] | [5]

O=C(O)c1ccc(S(=O)(=O)N(Cl)Cl)cc1
inactive: [1] | [2] | [3] | [4] | [5]

c1ccc2c(c1)Cc1ccccc1-2
inactive: [1] | [2] | [3] | [4] | [5]

O=S(=O)(O)c1ccccc1
inactive: [1] | [2] | [3] | [4] | [5]

Nc1nc(N)nc(-c2ccccc2)n1
inactive: [1] | [2] | [3] | [4] | [5]

CC1(C)S[C@@H]2[C@H](NC(=O)COc3ccccc3)C(=O)N2[C@H]1C(=O)O
inactive: [1] | [2] | [3] | [4] | [5]

CC(=O)Oc1ccc(C)cc1
inactive: [1] | [2] | [3] | [4] | [5]

CC(C)OC(=O)COc1ccc(Cl)cc1Cl
inactive: [1] | [2] | [3] | [4] | [5]

C=CC[N+](C)(C)CC=C
inactive: [1] | [2] | [3] | [4] | [5]

COCCOC(=O)c1ccccc1C(=O)OCCOC
inactive: [1] | [2] | [3] | [4] | [5]

CCOC(=O)n1ccn(C)c1=S
inactive: [1] | [2] | [3] | [4] | [5]

Brc1ccc(Br)c(Br)c1
inactive: [1] | [2] | [3] | [4] | [5]

CSc1ccc(Cl)cc1
inactive: [1] | [2] | [3] | [4] | [5]

O=C(O)c1ccccc1C(=O)O
inactive: [1] | [2] | [3] | [4] | [5]

Cc1ccc(C(C)C)c(O)c1
inactive: [1] | [2] | [3] | [4] | [5]

OCc1ccccc1
inactive: [1] | [2] | [3] | [4] | [5]

CC(=O)CCC=C(C)C
inactive: [1] | [2] | [3] | [4] | [5]

COC(=O)c1cccnc1
inactive: [1] | [2] | [3] | [4] | [5]

Cc1ccc(S(=O)(=O)N=C=O)cc1
inactive: [1] | [2] | [3] | [4] | [5]

CCOCCOCCOCCO
inactive: [1] | [2] | [3] | [4] | [5]

O=C(O)Cn1c(=O)n(Cc2ccc(Br)cc2F)c(=O)c2ccc(Cl)cc21
inactive: [1] | [2] | [3] | [4] | [5]

Cc1ccc2ncccc2c1
inactive: [2] | [3] | [4] | [5]
inactive and 13.8 µM (active): [1]

O=C1C(c2[nH]c3ccccc3c2O)=Nc2ccccc21
inactive: [1] | [2] | [3] | [4] | [5]

CC(C)CC(=O)CC(C)CC(C)C (stereo not given)
inactive: [1] | [2] | [3] | [4] | [5]

CC(CCl)OP(=O)(OC(C)CCl)OC(C)CCl (stereo not given)
inactive: [1] | [2] | [3] | [4] | [5]

C=C(C)C(=O)OCC(C)C
inactive: [1] | [2] | [3] | [4] | [5]

CN1C(=O)CC[C@H]1c1cccnc1
inactive: [1] | [2] | [3] | [6] | [7]

Nc1ccc(Cl)c(N)c1
active: [5] 68.6 µM
inactive: [1] | [2] | [3] | [4]

CCCCOC(=O)c1ccc(N)cc1
inactive: [1] | [2] | [3] | [4]
active: [5] 26.9 µM and 21.1 µM

O=c1[nH]cnc2[nH]ncc12
not listed: [8] | [9] | [10]
inactive: all other assays above

CCCCCC(=O)O
inactive: [1] | [2] | [3] | [4] | [5]

C=CC(=O)OCCC(=O)O
inactive: [1] | [2] | [3] | [4] | [5]

CNC(=O)Oc1ccc2c(c1)[C@]1(C)CCN(C)[C@@H]1N2C
inactive: [1] | [2] | [3] | [6] | [7]

C=Cc1ccc(C)cc1
inactive: [1] | [2] | [3] | [4] | [5]

C=C(C)CNCC
inactive: [1] | [2] | [3] | [4] | [5]

CCCCCCCCCCN
inactive: [1] | [2] | [3] | [4] | [5]

OCc1cccc(Oc2ccccc2)c1
inactive: [1] | [2] | [3] | [4] | [5]

NCCNCCN
inactive: [1] | [2] | [3] | [4] | [5]

CCCCCCCCCCO
inactive: [1] | [2] | [3] | [4] | [5]

CC(C)(Oc1ccc(CCNC(=O)c2ccc(Cl)cc2)cc1)C(=O)O
not listed: [4] | [5]
inactive: all other assays above

CC(=O)OCc1ccccc1
inactive: [1] | [2] | [3] | [4] | [5]

COC(=O)CCCC(=O)OC
inactive: [1] | [2] | [3] | [4] | [5]

C[C@]12CC[C@@H]3c4ccc(O)cc4CC[C@H]3[C@@H]1C[C@@H](O)[C@@H]2O
inactive: [1] | [2] | [3] | [5]

Clc1ccccn1
inactive: [1] | [2] | [3] | [4] | [5]

CN(C)CCOC(=O)COc1ccc(Cl)cc1
inactive: all assays above

CC(CCO)CC(C)(C)C (stereo not given)
inactive: [1] | [2] | [3] | [4] | [5]

CC1(C)CC(N)CC(C)(CN)C1 (stereo not given)
inactive: [1] | [2] | [3] | [4] | [5]

O=C(OCC1CCC2OC2C1)C1CCC2OC2C1 (stereo not given)
inactive: [1] | [2] | [3] | [4] | [5]

Cc1ccc([N+](=O)[O-])cc1S(=O)(=O)O
inactive: [1] | [2] | [3] | [4] | [5]

CC(=O)OC1CC(C)OC(C)O1 (stereo not given)
inactive: [1] | [2] | [3] | [4] | [5]

CC(C)=CCl
inactive: [1] | [2] | [3] | [5]

CC1(C)NC(=O)NC1=O
inactive: [1] | [2] | [3] | [4] | [5]

CCCCCCC=O
inactive: [1] | [2] | [3] | [4] | [5]

CCOCC(=O)O
inactive: [1] | [2] | [3] | [4] | [5]

c1ccc(Oc2ccccc2)cc1
inactive: [1] | [2] | [3] | [4] | [5]

CC(C)CCCCCCCOC(=O)CCCCC(=O)OCCCCCCCC(C)C
inactive: [1] | [2] | [3] | [4] | [5]

CCCCCCO
inactive: [1] | [2] | [3] | [4] | [5]

NCCCCCCN
inactive: [1] | [2] | [3] | [4] | [5]

CCNc1cccc(C)c1
inactive: [1] | [2] | [3] | [4] | [5]

CN(C)c1ccc(Cc2ccc(N(C)C)cc2)cc1
inactive: [1] | [2] | [3] | [4] | [5]

C=CC(C)CCCC(C)(C)O (stereo not given)
inactive: [1] | [2] | [3] | [4] | [5]

CCCCCCCCCCCCCCCCO
inactive: [1] | [2] | [3] | [4] | [5]

C[C@]12CCC(=O)C=C1CC[C@@H]1[C@@H]2[C@@H](O)C[C@@]2(C)[C@H]1CC[C@]2(O)C(=O)CO
not listed: [8] | [9] | [10]
inactive: all other assays above
